The values below come from PubChem BioAssay AID651871 (Sanford-Burnham Center for Chemical Genomics, 2012).

The assay concerns HL-1. Nature of the assay: protection of cardiomyocytes from stress damage, SAR follow-up, cell-based, panel, H9c2 and HL-1, ATP luminescence, set 2 (AID 651871).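 Note: cells exposed to stressor for 2 h before ATP readout; reference of the scale not given here.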 The conditions noted are these: H9c2/HL-1 cardiomyocytes, 2-deoxyglucose stress, with 2-deoxyglucose, run 6, at 79 µM (top of the series).
For the molecule `COc1ccc2c(c1OC)C(=O)N1c3ccccc3C(=O)N(Cc3cccc(Cl)c3Cl)C21` (stereo not drawn), the activity (protection/inhibition) was -11.4%.
With `COc1ccc2nc(-c3cc(OC)c(OC)c(OC)c3)cc(C(=O)NCC(=O)Nc3ccc(C(C)=O)cc3)c2c1`, the activity (protection/inhibition) turned out to be 61.1%.
The same measure for `CCOC(=O)c1cccc(NC(=O)CNC(=O)c2cc(-c3cc(OC)c(OC)c(OC)c3)nc3ccccc23)c1`: 74.8%.
